Results from PubChem BioAssay (Tox21).
Inconclusive results are not listed. Activity calls are given as the source filed them. Unless noted, calls follow the shape of the full dose curve.

How the values were obtained:
[1] = qHTS assay to identify small molecule agonists of the peroxisome proliferator-activated receptor delta (PPARd) signaling pathway - cell viability counter screen (AID 743211; active = well fitted curve in the direction sought with a large enough effect in the repeat runs; an effect the other way counts as inactive or inconclusive; also: nearly all actives have a fitted effect of over 55% in size)
In short: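 Multiplexed format: after the 2 h room-temperature LiveBLAzer B/G FRET step, CellTiter-Glo was added to the same wells. Luminescence after 30 min gave cell viability; compound exposure was 17 h at 37C.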

[2] = target: Peroxisome proliferator-activated receptor delta (Homo sapiens) (UniProt Q03181); assay: qHTS assay to identify small molecule agonists of the peroxisome proliferator-activated receptor delta (PPARd) signaling pathway (AID 743212)
In short: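 HEK293H UAS-bla reporter cells, human PPARd system; compounds delivered in DMSO after 5 h plating, then at 37 C. Beta-lactamase FRET read, 2 h RT substrate step.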

[3] = qHTS assay to identify small molecule antagonists of the peroxisome proliferator-activated receptor delta (PPARd) signaling pathway - cell viability counter screen (AID 743213; active = well fitted curve in the direction sought with a large enough effect in the repeat runs; an effect the other way counts as inactive or inconclusive; also: nearly all actives have a fitted effect of over 50% in size)
In short: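 Viability counter-screen, qHTS format: PPARd-bla HEK293H, L165041 300 nM final, 17 h compound exposure at 37 C, CellTiter-Glo luminescence after 30 min RT.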

[4] = target: Peroxisome proliferator-activated receptor delta (Homo sapiens) (UniProt Q03181); assay: qHTS assay to identify small molecule antagonists of the peroxisome proliferator-activated receptor delta (PPARd) signaling pathway (AID 743215; active = well fitted inhibition curve with a large enough effect in the signal ratio in the repeat runs, not every such curve was filed as active; the % refers to the signal ratio;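 also: cells stimulated with agonist L165041 at 300 nM final during compound exposure; series mostly up to about 62 µM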)
In short: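 PPARd-bla HEK293H cells (UAS-bla reporter) preincubated 5 h, then given compound plus 300 nM final L165041 agonist for 17 h at 37 C. Beta-lactamase activity read by LiveBLAzer B/G FRET substrate fluorescence after 2 h at room temperature.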

[5] = target: Bile acid receptor (Homo sapiens) (UniProt Q96RI1); assay: qHTS assay to identify small molecule antagonists of the farnesoid-X-receptor (FXR) signaling pathway (AID 743217; active = well fitted inhibition curve with a large enough effect in the signal ratio in the repeat runs, not every such curve was filed as active; the % refers to the signal ratio)
In short: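 FXR-UAS-bla HEK 293T cells (beta-lactamase reporter) given compound plus chenodeoxycholic acid (50 uM final), 16 h at 37C. LiveBLAzer B/G FRET substrate added for 2 h at room temperature; fluorescence read.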

[6] = qHTS assay to identify small molecule agonists of the farnesoid-X-receptor (FXR) signaling pathway - cell viability counter screen (AID 743218; active = well fitted curve in the direction sought with a large enough effect in the repeat runs; an effect the other way counts as inactive or inconclusive; also: nearly all actives have a fitted effect of over 45% in size)
In short: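 FXR-UAS-bla HEK 293T cells exposed to compounds for 16 h at 37C. Cytotoxicity read in the same wells by CellTiter-Glo luminescence after 30 min at room temperature, following the beta-lactamase FRET read.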

[7] = target: Bile acid receptor (Homo sapiens) (UniProt Q96RI1); assay: qHTS assay to identify small molecule agonists of the farnesoid-X-receptor (FXR) signaling pathway (AID 743220; active = well fitted activation curve with a large enough effect in the signal ratio in the repeat runs, not every such curve was filed as active; the % refers to the signal ratio)
In short: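 Beta-lactamase reporter under UAS control in GeneBLAzer FXR HEK 293T cells (5000/well) measured with LiveBLAzer FRET substrate after 2 h at room temperature. Compound exposure lasted 16 h at 37C.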

[8] = qHTS assay to identify small molecule antagonists of the farnesoid-X-receptor (FXR) signaling pathway - cell viability counter screen (AID 743221; active = well fitted cell-killing curve with a large enough effect in the repeat runs, not every such curve was filed as active; also: nearly all actives have a fitted effect of over 50% in size)
In short: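 CellTiter-Glo, 30 min RT, luminescence; same wells as the LiveBLAzer FRET read. Cells: FXR-UAS-bla HEK 293T. Treatment: compound with chenodeoxycholic acid 50 uM final, 16 h at 37 C.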

[9] = target: Vitamin D3 receptor (Homo sapiens) (UniProt P11473); assay: qHTS assay to identify small molecule agonists of the vitamin D receptor (VDR) signaling pathway (AID 743222)
In short: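 VDR-bla cells plated 4 h at 37 C, then exposed to compounds for 16 h at 37 C. Beta-lactamase reporter activity measured by fluorescence after 2 h room-temperature loading with LiveBLAzer B/G FRET substrate.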

[10] = qHTS assay to identify small molecule agonists of the NFkB signaling pathway (AID 1159509; active = well fitted curve in the direction sought with a large enough effect in the signal ratio in the repeat runs, not every such curve was filed as active; the % refers to the signal ratio; also: series mostly up to about 61 µM)
In short: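 After overnight attachment, reporter cells received test compounds, DMSO or positive controls and were incubated 5 hr at 37 C. FRET substrate was then added for 1.5 hr at room temperature before dual-emission fluorescence reading.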

[11] = qHTS assay to identify small molecule agonists of the NFkB signaling pathway - cell viability counter screen (AID 1159515); also: series mostly up to about 61 µM; nearly all actives have a fitted effect of over 55% in size
In short: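 NFkB-bla ME-180 cells, 2,000/well, plated overnight at 37 C; compound added for 5 hr at 37 C. Viability read in the same wells as the bla reporter, by CellTiter-Glo luminescence after 30 min at room temperature.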

[12] = qHTS assay to identify small molecule agonists of the endoplasmic reticulum stress response signaling pathway (AID 1159516; active = well fitted activation curve with a large enough effect in the signal ratio in the repeat runs, not every such curve was filed as active; the % refers to the signal ratio)
In short: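 CellSensor ESRE-bla HeLa cells, 1,500 per well, plated overnight, then exposed to compounds for 5 hr at 37 C. Beta-lactamase reporter read with LiveBLAzer B/G FRET substrate after 2 hr at room temperature, 405 nm excitation, 460 and 530 nm emission.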

[13] = qHTS assay to identify small molecule agonists of the endoplasmic reticulum stress response signaling pathway - cell viability counter screen (AID 1159517);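 also: HeLa cells carrying an ER stress response element beta-lactamase reporter; series mostly up to about 61 µM; nearly all actives have a fitted effect of over 50% in size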
In short: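 Cells, HeLa ESRE-bla; density, 1,500/well; dosing, 5 hr at 37 C, 5% CO2; readout, CellTiter-Glo luminescence after 30 min RT.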

[14] = qHTS assay to identify small molecule antagonists of the retinoid-related orphan receptor gamma (ROR-gamma) signaling pathway - cell viability counter screen (AID 1159520; active = well fitted curve in the direction sought with a large enough effect in the repeat runs; an effect the other way counts as inactive or inconclusive; also: nearly all actives have a fitted effect of over 50% in size)
In short: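 Cytotoxicity was read from cellular ATP (CellTiter-Glo luminescence) after 16 hr at 37 C with 1 uM doxycycline induction. The inducer was added 2 hr after compound transfer to Tet-on ROR gamma CHO cells.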

[15] = qHTS assay to identify small molecule agonists of the AP-1 signaling pathway - cell viability counter screen (AID 1159525); also: nearly all actives have a fitted effect of over 55% in size
In short: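 Luminescent ATP readout (Cell Titer Glo, 30 min RT), normalised to DMSO and tetra n-octyl ammonium bromide controls. Cells were ME-180 AP-1-bla in 0.5% dialyzed FBS Opti-MEM, with a 5 h, 37 °C compound exposure.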

[16] = qHTS assay to identify small molecule agonists of the AP-1 signaling pathway (AID 1159526)
[17] = target: Vitamin D3 receptor (Homo sapiens) (UniProt P11473); assay: qHTS assay to identify small molecule antagonists of the vitamin D receptor (VDR) signaling pathway (AID 743223; active = well fitted inhibition curve with a large enough effect in the signal ratio in the repeat runs, not every such curve was filed as active; the % refers to the signal ratio)
In short: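 After VDR-bla cells are plated and left 4 h at 37C, DMSO-dissolved compounds and 3 nM (final) calcitriol agonist are added. Incubation continues 16 h at 37C; FRET beta-lactamase substrate then develops 2 h at room temperature.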

[18] = qHTS assay to identify small molecule agonists of the vitamin D receptor (VDR) signaling pathway - cell viability counter screen (AID 743224; active = well fitted curve in the direction sought with a large enough effect in the repeat runs; an effect the other way counts as inactive or inconclusive)
In short: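 VDR-bla cells, 4 h after plating, exposed to compounds for 16 h at 37C; viability then read in the same wells as CellTiter-Glo luminescence after 30 min at room temperature, following the bla FRET read.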

[19] = qHTS assay to identify small molecule antagonists of the vitamin D receptor (VDR) signaling pathway - cell viability counter screen (AID 743225; active = well fitted curve in the direction sought with a large enough effect in the repeat runs; an effect the other way counts as inactive or inconclusive; also: nearly all actives have a fitted effect of over 50% in size)
In short: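 Cytotoxicity toward the VDR-bla HEK 293T line was scored by ATP-based CellTiter-Glo luminescence, read in the wells already used for the beta-lactamase readout after 16 h compound treatment under 3 nM 1-alpha,25-dihydroxyvitamin D3 stimulation.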

[20] = target: Nuclear receptor ROR-gamma (Homo sapiens) (UniProt P51449); assay: qHTS assay to identify small molecule antagonists of the retinoid-related orphan receptor gamma (ROR-gamma) signaling pathway (AID 1159521; active = well fitted curve in the direction sought with a large enough effect in the repeat runs; an effect the other way counts as inactive or inconclusive)
In short: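 Readout: ONE-Glo luciferase luminescence, 30 min at room temperature. System: Tet-on RORγ CHO, RORE-LUC. Sequence: compound 2 h, doxycycline 1 uM final, 16 h at 37 C.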

Measured: Potency

Sequence of Bile acid receptor (Homo sapiens) (Q96RI1 whole entry, looked up): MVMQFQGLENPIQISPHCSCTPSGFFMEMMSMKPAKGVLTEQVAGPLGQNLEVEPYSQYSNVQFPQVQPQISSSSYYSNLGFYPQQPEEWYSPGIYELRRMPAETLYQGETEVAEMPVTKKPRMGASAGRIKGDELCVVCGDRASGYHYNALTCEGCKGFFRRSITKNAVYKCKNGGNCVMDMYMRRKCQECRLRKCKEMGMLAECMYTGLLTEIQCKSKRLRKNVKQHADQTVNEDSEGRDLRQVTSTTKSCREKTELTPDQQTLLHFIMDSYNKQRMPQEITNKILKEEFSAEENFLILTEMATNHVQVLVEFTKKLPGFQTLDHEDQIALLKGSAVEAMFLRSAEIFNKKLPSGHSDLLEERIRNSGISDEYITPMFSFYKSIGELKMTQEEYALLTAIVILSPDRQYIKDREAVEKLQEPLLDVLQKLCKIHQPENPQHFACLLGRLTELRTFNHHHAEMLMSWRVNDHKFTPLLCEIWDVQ
Sequence of Peroxisome proliferator-activated receptor delta (Homo sapiens) (Q03181 whole entry, looked up): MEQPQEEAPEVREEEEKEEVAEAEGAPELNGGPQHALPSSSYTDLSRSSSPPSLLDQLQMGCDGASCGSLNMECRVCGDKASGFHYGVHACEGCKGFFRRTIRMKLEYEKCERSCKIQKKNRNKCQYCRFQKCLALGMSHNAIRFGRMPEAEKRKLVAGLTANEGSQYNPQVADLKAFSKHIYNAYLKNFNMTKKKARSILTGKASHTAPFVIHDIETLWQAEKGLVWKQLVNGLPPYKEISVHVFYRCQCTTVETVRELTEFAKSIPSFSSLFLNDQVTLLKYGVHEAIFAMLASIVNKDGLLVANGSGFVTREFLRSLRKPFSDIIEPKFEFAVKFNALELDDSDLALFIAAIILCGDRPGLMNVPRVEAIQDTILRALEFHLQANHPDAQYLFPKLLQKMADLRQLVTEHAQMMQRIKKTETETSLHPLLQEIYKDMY
Sequence of Vitamin D3 receptor (Homo sapiens) (P11473 whole entry, looked up): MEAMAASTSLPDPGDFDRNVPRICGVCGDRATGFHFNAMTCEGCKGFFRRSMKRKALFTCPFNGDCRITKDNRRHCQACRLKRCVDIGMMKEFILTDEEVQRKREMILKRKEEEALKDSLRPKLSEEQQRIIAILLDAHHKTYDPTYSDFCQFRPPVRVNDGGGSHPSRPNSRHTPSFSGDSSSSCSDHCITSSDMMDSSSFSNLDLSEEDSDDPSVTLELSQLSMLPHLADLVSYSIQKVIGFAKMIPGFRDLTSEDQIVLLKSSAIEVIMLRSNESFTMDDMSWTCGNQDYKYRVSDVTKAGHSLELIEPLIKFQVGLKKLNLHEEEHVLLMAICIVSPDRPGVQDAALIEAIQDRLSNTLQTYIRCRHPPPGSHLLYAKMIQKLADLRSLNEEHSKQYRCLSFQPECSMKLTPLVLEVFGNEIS

C=CC1CC=CCC1 (stereo not given)
not listed: [17] | [18] | [19] | [20]
inactive: all other assays above

COC(=O)COc1ccc(Cl)cc1Cl
not listed: [1] | [3] | [5] | [7] | [8] | [15]
inactive: all other assays above

Cc1ccccc1CO[C@@H]1C[C@@]2(C(C)C)CC[C@]1(C)O2
not listed: [3] | [4] | [5] | [7] | [20]
inactive: all other assays above

C[C@H]1CCC[C@H](O)CCCCCc2cc(O)cc(O)c2C(=O)O1
not listed: [5] | [7] | [9] | [17] | [20]
inactive: all other assays above

Clc1cccc(N2CCNCC2)c1
not listed: [4] | [17] | [20]
inactive: all other assays above

COC(=O)c1ccccc1S(=O)(=O)NC(=O)N(C)c1nc(C)nc(OC)n1
not listed: [6] | [9] | [17] | [20]
inactive: all other assays above

c1cc2c(c(N3CCNCC3)c1)OCCO2
not listed: [5] | [7] | [15]
inactive: all other assays above

ClC(Cl)Br
not listed: [5] | [6] | [7] | [17] | [20]
inactive: all other assays above

CCN(CC)c1nc(C)cc(OP(=S)(OC)OC)n1
not listed: [1] | [3] | [4] | [5] | [6] | [7] | [16] | [17]
inactive: all other assays above

C#CCN1C(=O)COc2cc(F)c(N3C(=O)C4=C(CCCC4)C3=O)cc21
not listed: [1] | [3] | [5] | [7] | [20]
inactive: all other assays above

COC(C)(C)C
not listed: [1] | [3] | [4] | [5] | [7] | [20]
inactive: all other assays above

O=C1OC(=O)C2C1C1(Cl)C(Cl)=C(Cl)C2(Cl)C1(Cl)Cl (stereo not given)
not listed: [4] | [17] | [18] | [20]
inactive: all other assays above

[O]=[Cd]
not listed: [1] | [3] | [5] | [7] | [15] | [16] | [17]
inactive: all other assays above

C1CCC(C2CCCCC2)CC1
not listed: [1] | [2] | [4] | [6] | [8] | [19] | [20]
inactive: all other assays above

CCOP(=S)(OCC)SCSc1ccc(Cl)cc1
not listed: [2] | [4] | [11] | [17]
inactive: all other assays above

Fc1ccc(C2(Cn3cncn3)OC2c2ccccc2Cl)cc1 (stereo not given)
not listed: [2] | [4] | [7] | [11] | [17] | [18] | [19]
inactive: all other assays above

COC(=O)C(C)Oc1ccc(Oc2ccc(Cl)cc2Cl)cc1 (stereo not given)
not listed: [1] | [11]
inactive: all other assays above
